An excerpt weighted towards active compounds, which were near 4% of everything screened.
Rv3671c protease: Rv3671c (M. tuberculosis) protease inhibition; inhibition, % at 5.96 µM; 320,000 compounds, 0.048% hits; AID 2606; in the data active = inhibition above about 38%;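 note: extracellular domain of Rv3671c used as enzyme; 0% = enzyme with DMSO and 100% = no enzyme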
FBA Mtb inh: inhibitors of M. tuberculosis fructose-bisphosphate aldolase. inhibition, % at 1 µM. 360,000 compounds, 2.3% hits. P9WQA3. purified M. tuberculosis FBA, fluorescence read-out; in the data active = inhibition above about 27%;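 note: 0% = vehicle and 100% = reference inhibitor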
GDH-TPI inh: counter-screen for M. tuberculosis FBA inhibitors: GDH-TPI coupled enzymes; GDH-TPI coupled enzyme counterscreen, NADH absorbance; inhibition, % at 4.8 µM; 360,000 compounds, 1.2% hits; AID 588335; in the data active = inhibition above about 30%;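 note: 0% = DMSO wells and 100% = wells lacking the enzyme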
Mtb bLac sens: beta-lactam sensitization of Mtb H37Rv. M. tuberculosis H37Rv growth with meropenem, percent inhibition. 330,000 compounds, 0.27% hits. inhibition, % at 25 µM; call rule not given here;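 note: growth measured after seven days incubation then overnight dye step; 0% = bacteria only wells and 100% = bacteria with antibiotic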
Mtb UGM inh: blocks M. tuberculosis UGM enzyme | purified UGM, fluorescence polarization probe displacement | inhibition, % at 10 µM | 320,000 compounds, 0.06% hits | AID 504406; in the data active = inhibition above about 10%, passing the limit was not always enough; inconclusive = no clear call, values can overlap the other calls
RecA intein inh: inhibitors of M. tuberculosis RecA intein splicing; inhibition, % (concentration not given with the values); P9WHJ3; cell-free RecA intein splicing, fluorescence; 290,000 compounds, 0.75% hits; in the data active = inhibition above about 30%; inconclusive = no clear call, values can overlap the other calls;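 note: 0% = vehicle wells and 100% = reference inhibitor control wells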
An asterisk follows results filed as active; ? = inconclusive; . = not tested or not shown; + = active, no number.

SMILES	Rv3671c protease	FBA Mtb inh	GDH-TPI inh	Mtb bLac sens	Mtb UGM inh	RecA intein inh
Cc1ccc(NS(=O)(=O)Cc2ccccc2)cc1Cl	1	-1	5	-6	2	2
CCc1nn(CC(=O)NCCN2CCN(C)CC2)c(=O)c2cc3c(OC)cccc3n12	5	+	11	0	2	3
O=C(N/N=C/c1ccc2c(c1)OCO2)c1ccc(Br)o1	0	-2	47*	-5	4	-1
OCCNc1ncnc2c1ncn2[C@H]1CN(Cc2ccc(Cl)cc2)C[C@@H](CO)O1	.	-1	0	.	.	.
CCc1cccc(OCCOC(=O)CNS(=O)(=O)c2ccc(NC(C)=O)cc2)c1	.	-5	-2	.	.	.
O=C(Nc1nc2ccccc2[nH]1)c1ccccc1	0	1	1	91	0	1
Cc1ccc(/C([O-])=C(/C(=S)NCc2ccc3c(c2)OCO3)[n+]2ccc(N(C)C)cc2)c(C)c1	0	1	7	0	3	0
Cc1ccc(NC(=O)c2cc(=O)[nH]c3ccccc23)cc1C	.	-2	11	5	1	-1
O=C(N/N=C/c1ccc2c(c1)OCO2)c1cccs1	-3	-2	35*	9	-2	-1
C/C(=N\Nc1ccc(Cl)c(C(=O)O)c1)c1cccc([N+](=O)[O-])c1	-8	-5	42*	11	0	-4
O=C(N/N=C/c1c[nH]c2ccccc12)c1cccc(O)c1	4	-2	6	1	2	-2
CC(C)c1cccc(-c2ccc3c(c2)S(=O)(=O)c2cccc(C(=O)O)c2C3=O)c1	-1	-2	31*	-10	-3	.
COc1cc(/C=N/NC(=S)Nc2cccc(S(=O)(=O)N(C)C)c2)ccc1O	4	1	45*	-4	.	-12
N#CC(/C(=N/S(=O)(=O)c1cccs1)c1ccccc1)c1nc2ccccc2[nH]1 (stereo not drawn)	2	-2	43*	-1	-3	-5
COc1ccc(-c2cc(CNC(=O)CCl)on2)cc1	2	3	10	99	-1	37*
CSc1nc(N)nc2c1ncn2CC(=O)Nc1ccc(C)c(C)c1	-4	4	8	45	2	.
COc1ccc(Oc2coc3cc(O)ccc3c2=O)cc1	.	17	45*	3	-2	-2
O=C(CCNc1ccc(Cc2ccncc2)cc1)c1cccc([N+](=O)[O-])c1	4	2	14	69	0	1
O=C(O)c1ccc(-c2nc3ccccc3[nH]2)cc1	-8	+	5	1	1	12
CN(CC(=O)Nc1c(Cl)cccc1Cl)CC(=O)N1CCc2ccccc21	.	-1	-1	.	.	.
CNC(=O)c1ccc(Nc2nnc(-c3ccc(C(N)=O)cc3)c3ccccc23)cc1	-7	1	39*	6	2	-5
COC(=O)C1=CO[C@@H](O[C@@H]2O[C@H](CO)[C@@H](O)[C@H](O)[C@H]2O)C2C1C=C[C@@]2(O)CO (stereo partly drawn)	2	5	5	5	0	.
CC(C)(C)c1ccc(C(=O)N2CCC2(C)C(=O)NS(=O)(=O)c2ccccc2Cl)cc1 (stereo not drawn)	.	0	3	.	.	.
COc1ccc(NC(=O)C2CCN(S(=O)(=O)c3c(C)noc3/C=C/N(C)C)CC2)cc1	-28	-5	37*	-4	-3	-3
COC(=O)CCCC1=CC2=C(c3ccccc3)C(=O)C(C)(OC(=O)C3CCCC3)C(=O)C2=CN1CCCCO (stereo not drawn)	-4	2	-7	-2	0	39*
SMILES	Rv3671c protease	FBA Mtb inh	GDH-TPI inh	Mtb bLac sens	Mtb UGM inh	RecA intein inh
O=C(NC(Cc1ccccc1)C(=O)O)c1cccnc1Cl (stereo not drawn)	0	3	-3	-3	3	-1
Cc1ccc(NS(=O)(=O)c2c(C)[nH]c(C)c2C(=O)N2CCCCC2)c(Br)c1	2	-2	-1	-5	-2	2
COc1cc(C(=O)NC(=S)NNC(=O)c2ccc3c(c2)OCO3)cc(OC)c1OC	-1	0	32*	12	-1	1
CC1(C)Cc2c(cnn2-c2ccc(F)cc2)C(NC(=O)CCN2CCCCC2=O)C1 (stereo not drawn)	.	6	2	-4	-4	0
O=C(NCC1CCCO1)c1ccc2c(c1)N(Cc1ccc(Cl)cc1)CCS2 (stereo not drawn)	.	132*	12	.	.	.
CCCCCc1cc(=O)oc2c(C(CCN3CCCC(C)C3)c3ccc(N(C)C)cc3)c(OC)cc(OC)c12 (stereo not drawn)	-5	3	-2	100	2	31*
Cn1cnnc1Sc1ccc(/C=C/C(=O)c2ccc(O)cc2)cc1[N+](=O)[O-]	7	-3	37*	62	2	1
Cc1c(C=O)c2ccccn2c1C(=O)c1ccc(F)cc1	-7	-2	33*	7	-1	0
COc1ccc(CSC2=C(C#N)C(=O)NC3(CCCCC3)S2)cc1	.	-3	34*	.	.	.
COc1ccc(-n2nc(C(=O)N3CCC(N4CCCCC4)CC3)c3c4ccccc4n(C)c3c2=O)cc1	2	3	8	-2	0	-1
CN(C)C1=NC(=O)/C(=C\c2ccccc2)S1	-1	-4	31*	41	1	0
O=C(O)CCNC(=O)/C(=C\C=C\c1ccccc1)NC(=O)c1ccccc1	11	5	53*	-3	.	0
CCn1c(=O)c2cc(C(=O)N3CCCC3)sc2c2ccccc21	.	.	.	.	.	1
C[C@@H]1C(c2cccc(Cl)c2)=NN(c2ccc(Br)cc2)[C@H]1C(=O)N1CCOC1=O	.	56*	16	.	.	.
CN(C(=O)COc1ncnc2sccc12)C1CCCCC1	0	0	-7	-2	0	.
Cc1c(C(=O)N2CCC[C@H]2CO)oc2c(F)cccc12	-2	2	20	2	3	1
COc1cc2c(cc1OC)-c1cc(OCc3cccnc3)nc(=O)n1CC2	.	+	40*	.	.	.
Cc1cccn2c(=O)c3cc(C#N)c(=NC(=O)c4ccccc4)n(Cc4ccco4)c3nc12	-14	182*	16	-8	3	-317
CC(C)(C)C(=O)Nc1ccc(S(=O)(=O)N2CCCC2)cc1	-8	182*	6	-4	1	-3
O=c1cnnc(N/N=C/c2ccc3c(c2)OCO3)[nH]1	3	2	44*	0	0	-4
CCOC(=O)c1ccccc1OCc1cc(/C=N/NC(=O)c2ccncc2)ccc1OC	-28	3	38*	98	2	-1
O=C1OC(Cc2ccccn2)C(=O)C1=C1SCCS1 (stereo not drawn)	-1	-3	41*	-6	0	-5
N#C/C(=C\c1c(N2CCCCCC2)nc2ccccn2c1=O)C(=O)NCc1ccco1	-5	-2	3	2	-3	2
O=C([C@H]1O[C@@H](n2ccc(=O)[nH]c2=O)[C@H](O)[C@@H]1O)N1CCSC1	.	4	.	.	.	.
COc1ccc(C(c2c(O)cc(C)oc2=O)c2c(O)cc(C)oc2=O)cc1	-2	3	0	-5	2	-2
